# Measurements as given in PubChem BioAssay AID720711 (National Center for Advancing Translational Sciences (NCATS), 2013).
# In all, about 360,000 compounds went through this assay and about 290 (0.081%) were called active. A call without a number means that no potency is given here. This is one part of a sample in which actives are shown more often than they occur. Calls follow the shape of the dose curve; as a rule, active = well fitted activation curve with a large enough effect; inconclusive = small, poorly fitted or top-dose-only effect; inactive = no such curve, though single readings can be large or run the other way.
# Target: Rap guanine nucleotide exchange factor 4 (Homo sapiens) (UniProt Q8WZA2)
# Sequence (Q8WZA2 whole entry, looked up): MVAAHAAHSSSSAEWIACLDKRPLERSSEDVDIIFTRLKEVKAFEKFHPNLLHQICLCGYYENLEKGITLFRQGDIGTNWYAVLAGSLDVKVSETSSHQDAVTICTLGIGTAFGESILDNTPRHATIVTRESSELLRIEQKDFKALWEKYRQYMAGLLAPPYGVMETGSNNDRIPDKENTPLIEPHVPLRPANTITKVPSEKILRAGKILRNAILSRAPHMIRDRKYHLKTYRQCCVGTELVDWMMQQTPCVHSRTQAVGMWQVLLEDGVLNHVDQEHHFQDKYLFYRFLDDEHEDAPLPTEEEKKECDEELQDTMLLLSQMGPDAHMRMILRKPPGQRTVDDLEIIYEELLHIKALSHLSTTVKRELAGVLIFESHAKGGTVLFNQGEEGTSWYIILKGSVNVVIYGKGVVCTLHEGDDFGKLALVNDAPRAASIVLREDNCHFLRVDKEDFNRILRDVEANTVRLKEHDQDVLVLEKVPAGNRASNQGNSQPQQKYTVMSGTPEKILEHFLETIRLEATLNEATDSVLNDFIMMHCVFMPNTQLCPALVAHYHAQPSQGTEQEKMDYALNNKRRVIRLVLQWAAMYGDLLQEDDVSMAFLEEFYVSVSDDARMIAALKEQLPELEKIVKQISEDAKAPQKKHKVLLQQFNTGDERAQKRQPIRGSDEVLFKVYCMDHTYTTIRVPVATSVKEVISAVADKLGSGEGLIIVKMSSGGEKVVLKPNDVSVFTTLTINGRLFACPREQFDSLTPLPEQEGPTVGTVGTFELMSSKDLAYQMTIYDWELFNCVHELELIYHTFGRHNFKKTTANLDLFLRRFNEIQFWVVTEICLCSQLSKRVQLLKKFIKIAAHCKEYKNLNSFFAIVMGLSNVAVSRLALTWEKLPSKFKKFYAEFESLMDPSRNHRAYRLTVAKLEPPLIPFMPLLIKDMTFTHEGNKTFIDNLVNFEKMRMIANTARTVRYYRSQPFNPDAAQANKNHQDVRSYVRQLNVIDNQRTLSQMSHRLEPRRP
# Assay: qHTS for Agonist of cAMP-regulated guanine nucleotide exchange factor 4 (EPAC2): primary screen; also: nearly all actives have a fitted effect of over 50% in size
# Details: biochemical qHTS; Potency: EPAC2 activation; series mostly up to 154 µM
# From the text: In multi-cellular eukaryotic organisms, the effects of cAMP are transduced by two ubiquitously-expressed intracellular cAMP receptors, the classic protein kinase A/cAMP-dependent protein kinase (PKA/cAPK) and the more recently discovered exchange protein directly activated by cAMP/cAMP-regulated guanine nucleotide exchange factor (EPAC/cAMP-GEF). Both PKA and EPAC are ubiquitously expressed in all tissues, and an increase in intracellular cAMP levels will lead to the activation of both PKA and EPAC. Therefore, careful dissections of the individual role and relative contribution of EPAC and PKA within the overall cAMP signaling in various model systems are critical for further elucidating the mechanism of cAMP signaling. To date no EPAC-specific antagonists and agonist, as well as isoform-specific agonists have been reported, and developing EPAC-specific pharmacological probes to determine the physiological functions that EPAC play in the overall cAMP-mediated signaling remains a major challenge within the research field. Furthermore, identified regulators of EPAC may lead to new mechanism-based therapeutic strategies specifically targeting the EPAC / cAMP-signaling components as EPAC has been implicated to play important roles in major human pathological conditions such as diabetes, heart disease, and cancer.
# This qHTS will be used to screen the Molecular Libraries Small Molecule Repository (MLSMR) as a concentration-titration series using the NCGC unique quantitative screening (qHTS) platform to find activators for EPAC2. In addition, this assay will also be used as a counterscreen for the EPAC1 qHTS. This fluorescent based assay is developed and validated for EPAC2 that measures exchange using EPAC effector Rap1 complex with BODIPY-GDP, a GDP analog with a tethered fluorophores. Activators are identified by monitoring the change in fluorescence signal as the exchanged free BODIPY-GDP has a reduced fluorescence compared to Rap1-bound BODIPY-GDP. […] in signal (activation) is the desired outcome for the EPAC2 agonist while no activity in this assay is desired for the EPAC1 agonist counterscreen.
# [1] de Rooij, J., Zwartkruis, F. J., Verheijen, M. H., Cool, R. H., Nijman, S. M., Wittinghofer, A., and Bos, J.L. (1998) Nature 396, 474-477
# [2] Kawasaki, H., Springett, G. M., Mochizuki, N., Toki, S., Nakaya, M., Matsuda, M., Housman, D. E., and Graybiel, A. M. (1998) Science 282, 2275-2279
# NIH Chemical Genomics Center [NCGC]
# NIH Molecular Libraries Probe Centers Network [MLPCN]
# Assay Submitter (PI): Xiaodong Cheng, The University of Texas, Medical Branch
# Briefly, three uL of reagents (100 nM EPAC2, 250 nM RAP1B-BODIPY-GDP, 50 uM GDP) were dispensed into a 1536-well Greiner black solid-bottom medium binding assay plate. Controls and test compounds (23 nL) were transferred to the plate via a Kalypsys pin tool equipped with a 1536-pin array. The plates were centrifuged at 1,000 rpm for 15 seconds followed by 5 minute incubation at room temperature. The assay plates were read at 5 minute intervals for 30 minutes in the ViewLux plate reader using 480nm excitation and 540nm emission filters. The results were normalized to the agonist positive control of 6.5 mM cAMP.
# Potency is read from the fitted curve at half-maximal effect.
row,SMILES,Potency
1,Cc1ccc(CNC(=O)c2cccc3c2C(=O)c2ccc(N4CCC(C)CC4)cc2S3(=O)=O)cc1,89.1 µM (active)
2,CCCOc1ccc(Cc2c(Cl)nc(SC)nc2NC)cc1,inactive
3,COC(=O)[C@]12CCCCC=C1N(Cc1ccco1)C(=O)[C@H](CC(=O)NCCCCc1ccccc1)C2,inactive
4,O=C1[C@H]2[C@@H](c3ccc(C(F)(F)F)cc3)N[C@]3(CCCN(Cc4ccc(Cl)cc4)C3=O)[C@H]2C(=O)N1Cc1ccccc1,inactive
5,Nc1nnc(SCCN2C(=O)c3ccccc3S2(=O)=O)s1,inactive
6,CN(CC(=O)NCc1ccncc1)S(=O)(=O)c1ccc(Br)cc1,inactive
7,NC(=O)C1CCN(C(=O)c2ccc3c(=O)n(Cc4cccc(Br)c4)c(=S)[nH]c3c2)CC1,inactive
8,CCCNC(=O)CCc1c(C)nc2c(c(C)nn2-c2ccccc2)c1C,inactive
9,CCc1nn(CCCC(=O)NCc2ccc(C)cc2)c(=O)c2cc3occc3n12,inactive
10,Nc1ccccc1/C=N\N=C/c1ccccc1N,inactive
11,CN(CCOc1ccc(Br)cc1)CC(=O)Nc1cccc(S(=O)(=O)NC2=NCCC2)c1,inactive
12,CC1=C/C(=N\OS(=O)(=O)c2ccccc2)C=CC1=O,inactive
13,Cc1cc(C)cc(N(CC(=O)NCC2CCCO2)S(=O)(=O)c2c(C)noc2C)c1 (stereo not drawn),inactive
14,Cn1c(=O)[nH]c(=O)c2c1[nH]c(=S)n2Cc1ccccc1,inactive
15,Cc1cc(OCC(=O)N(C)c2c(N)n(Cc3ccccc3)c(=O)[nH]c2=O)c(C(C)C)cc1Cl,inactive
16,O=C(O)CCCCCCCCc1cn(CN2C(=O)c3ccccc3C2=O)nn1,inactive
17,Cc1cccc(-c2c(NC(=O)c3ccco3)oc3ccc(Cl)cc3c2=O)c1,inactive
18,COc1ccc(S(=O)(=O)N2CCCC(C(=O)Nc3ccc(NC(=O)c4ccccn4)cc3)C2)cc1 (stereo not drawn),inactive
19,CN(Cc1nc2ccccc2c(=O)[nH]1)Cc1cc(=O)oc2ccc3ccccc3c12,inactive
20,CCC1C(C#N)=C(SC)NC2=C1C(=O)CC(C)(C)C2 (stereo not drawn),inactive

row,SMILES,Potency
1,Cc1cc(C)c(S(=O)(=O)N2C=CC(C(F)(F)F)=NCC2)c(C)c1,inactive
2,C=CCn1c(N)c(S(=O)(=O)c2cccs2)c2nc3ccccc3nc21,10 µM (active)
3,COc1ccc(OCC(=O)OCC(=O)Nc2ccc(S(=O)(=O)N3CCCCC3)cc2)cc1,inactive
4,Cc1nn(C(C)C(=O)NCCC2=CCCCC2)c(=O)c2nn(-c3ccccc3)c(C)c12 (stereo not drawn),inactive
5,Cn1ccs/c1=N\S(=O)(=O)c1ccc(C(C)(C)C)cc1,inactive
6,O=[N+]([O-])c1ccc(CN2CC(N3CCC(c4ccccc4)CC3)CS2(=O)=O)cc1 (stereo not drawn),inactive
7,c1ccc(C[C@H]2CNCCN2CCC23CC4CC(CC(C4)C2)C3)cc1,inactive
8,CC(C)C[C@H]1CN=C(Nc2ccccc2)N1CC1CCCCC1,inactive
9,O=C(O)CCCn1c(=O)c2cccn2c2ccc(F)cc21,inactive
10,O=S(=O)(NCc1ccccc1Cl)c1cnc[nH]1,inactive
11,COc1cccc(C2CC(c3cccs3)=NN2C(=O)CSC2=NCCS2)c1OC (stereo not drawn),inactive
12,Cc1ccc2c(=O)oc(N(C)C)nc2c1,inactive
13,CC(Oc1ccc(Br)cc1)C(=O)NCC(c1ccco1)N1CCCCC1 (stereo not drawn),inactive
14,Cc1cc(-c2ccccc2)n2nc(C)c(-c3ccccc3)c2n1,inactive
15,CCOC(=O)/C(C#N)=C/c1ccc(N2CCN(Cc3ccccc3)CC2)cc1,89.1 µM (active)
16,CC(=O)NC12CC3CC(C1)CC(C(=O)N1CCN(S(=O)(=O)c4cccs4)CC1)(C3)C2,inactive
17,O=C(COC(=O)c1c(Cl)cccc1Cl)Nc1cccc(S(=O)(=O)NC2=NCCCCC2)c1,inactive
18,COc1ccc(NC(=O)CCCOc2ccc(C(C)=O)cc2)cc1S(=O)(=O)N1CCCCC1,inactive
19,CC1(C)CN(CCc2ccccc2)C(=O)[C@H]1CC(=O)Nc1ccc(Br)cc1,inactive
20,CCN(CC)CCCC(C)n1c2nc(=O)[nH]c(=O)c-2nc2cc(Cl)ccc21 (stereo not drawn),100 µM (active)

row,SMILES,Potency
1,Cc1cccc(C2c3[nH]c4ccccc4c3CCN2C(=O)c2cc(-c3cccn3C)n[nH]2)n1 (stereo not drawn),inactive
2,CCc1cccc(OC2OC(CO)C(O)C(O)C2NC(C)=O)c1 (stereo not drawn),inactive
3,O=C(c1ccccc1)C(Cn1cncn1)C(Sc1ccccc1)c1ccccc1 (stereo not drawn),inactive
4,O=C(CCCl)Nc1ccc(S(=O)(=O)NCc2ccco2)cc1,inactive
5,COc1ccc(NC(=O)CN(C)S(=O)(=O)c2ccccc2)cc1OC,inactive
6,C=CCN1CN(S(=O)(=O)c2ccc(OC)cc2)c2nc3ccccc3nc21,inactive
7,Oc1ccc2ccc3cccc[n+]3c2c1,100 µM (active)
8,CSCCC(NC(N)=O)C(=O)N(C)CC(=O)Nc1ccc(C)cc1 (stereo not drawn),inactive
9,CCc1nccn1CCC(=O)N1CCCC(N2CCN(c3ccccc3F)CC2)C1 (stereo not drawn),inactive
10,COC(=O)c1ccc([C@@H](O)[C@H](C)C(=O)CC(=O)OC(C)(C)C)cc1,inactive
11,COc1ccc(NC(=O)C(=O)NCC(c2ccco2)N2CCc3ccccc3C2)cc1 (stereo not drawn),inactive
12,Cc1nc(N)sc1-c1ccccc1,inactive
13,O=C(C1CCC1)N1CCN(S(=O)(=O)c2ccc([N+](=O)[O-])cc2)CC1,inactive
14,CN(C)NC(=O)c1csnc1-c1c(Cl)cccc1Cl,inactive
15,CCOc1ccccc1NC(=O)C1CCC(CNc2c(N3CCOCC3)c(=O)c2=O)CC1 (stereo not drawn),inactive
16,COc1ccc(CNC(=O)c2ccc(-c3cccnc3)c3ccoc23)cc1OC,inactive
17,COCCNc1nc2nonc2nc1N(C)Cc1ccc(C)cc1,inactive
18,Cc1cccc(OCc2nnc(SCc3nc4cc(C(F)(F)F)ccc4c(=O)[nH]3)o2)c1,inactive
